Drawing on PubChem BioAssay, this text covers z-score and composite z-score for 13 molecules.

Experiment [1] is described as follows: HepG2 liver cancer cell viability effects, profiling panel, resazurin fluorescence, 24 h, PK04 Diversity Set (AID 1172). Also: test concentration not given here. To be noted: higher = more signal.
Experiment [2] can be described thus: basal S. cerevisiae growth modulation, no modifier, primary screen, OD600, strain BY4716, 24 h, basal condition (AID 1173). The note with it: OD600, 24 h, higher = more signal, called active from +8 up or from −8 down.
Experiment [3] can be described thus: MM1S myeloma cell viability, profiling panel, resazurin fluorescence, basal, 24 h, PK04 Diversity Set (AID 1174).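 Also: MM1S multiple myeloma cell line; test concentration not given here.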 To be noted: higher = more signal, called active from +8 up or from −8 down. On the technique in general: The colour change of resazurin is a common sign of viable cells or microbes.
The target in experiment [4] is Dihydroorotate dehydrogenase (quinone), mitochondrial (Plasmodium falciparum (isolate 3D7)) (UniProt Q08210). As to the kind of experiment: PfDHODH enzyme inhibitors, primary screen, biochemical, C-terminal His tag, absorbance 600 nm (AID 1175).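 Also: recombinant parasite enzyme with a five histidine tag at its C terminus; test concentration not given here.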 To be noted: DCIP absorbance 600 nm, higher = more signal, called active from +8 up or from −8 down.
Sequence of Dihydroorotate dehydrogenase (quinone), mitochondrial (Plasmodium falciparum (isolate 3D7)) (Q08210 whole entry, looked up): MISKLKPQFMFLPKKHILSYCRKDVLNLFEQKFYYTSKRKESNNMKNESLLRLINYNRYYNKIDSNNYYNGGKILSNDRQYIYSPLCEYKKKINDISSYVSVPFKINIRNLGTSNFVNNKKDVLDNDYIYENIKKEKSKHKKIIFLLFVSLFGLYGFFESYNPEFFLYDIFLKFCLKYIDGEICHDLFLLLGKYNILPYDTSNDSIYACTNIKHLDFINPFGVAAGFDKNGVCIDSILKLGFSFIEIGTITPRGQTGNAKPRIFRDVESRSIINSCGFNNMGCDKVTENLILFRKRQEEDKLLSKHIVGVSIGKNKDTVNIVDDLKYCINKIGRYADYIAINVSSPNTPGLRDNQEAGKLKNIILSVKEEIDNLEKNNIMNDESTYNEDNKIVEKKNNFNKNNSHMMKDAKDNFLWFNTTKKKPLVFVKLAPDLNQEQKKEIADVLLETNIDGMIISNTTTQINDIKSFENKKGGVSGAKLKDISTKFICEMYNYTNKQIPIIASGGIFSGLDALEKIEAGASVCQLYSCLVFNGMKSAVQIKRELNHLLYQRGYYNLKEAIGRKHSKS
A short description of experiment [5]: P. aeruginosa biofilm formation inhibitors, primary screen, strain PAO1, LB-PBS medium, absorbance 600 nm (AID 1176). Also: test concentration not given here. To be noted: P. aeruginosa PAO1 growth/biofilm, A600, 12 h; higher = more signal.
Experiment [6] is described as follows: S. cerevisiae RM11-1a growth modifiers, primary screen, strain RM11-1a, OD600, basal, 24 h (AID 1177).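 Also: cultures grown under basal conditions with no added stressor; test concentration not given here.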 To be noted: OD600, 24 h, higher = more signal, called active from +8 up or from −8 down.
A short description of experiment [7]: E. coli acrAB mutant growth effects, primary screen, E. coli filamentation inducers, strain DRC39, OD650, 24 h (AID 1178).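 Also: growth measured as culture turbidity by optical density at 650 nm; test concentration not given here.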 The note with it: higher = more signal, called active from +8 up or from −8 down.
Experiment [8] is described as follows: E. coli acrAB mutant growth effects, primary screen, E. coli filamentation inducers, strain DRC39, OD650, 48 h (AID 1179).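 Also: screen aims at cell division blockers that make cells filament.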 To be noted: E. coli DRC39 delta-acrAB growth, higher = more signal, called active from +8 up or from −8 down.
A short description of experiment [9]: RPMI8226 myeloma cell viability, profiling panel, resazurin fluorescence, basal, 24 h, PK04 Diversity Set (AID 1180).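 Also: RPMI8826 multiple myeloma cell line at 5000 cells per well; test concentration not given here.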 The note with it: higher = more signal.
Experiment [10] concerns the target E3 ubiquitin-protein ligase XIAP (Homo sapiens) (UniProt P98170). As to the kind of experiment: XIAP binders, primary screen, biophysical, small-molecule microarray, fluorescence 635 nm (AID 1181).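 Also: score merges 667 nm emission and signal to noise over triplicate slides.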 The note with it: small-molecule microarray binding, higher = more signal.

The source made the active and inactive calls. Unless noted, no rule for the calls is given here.

Sequence of E3 ubiquitin-protein ligase XIAP (Homo sapiens) (P98170 whole entry, looked up): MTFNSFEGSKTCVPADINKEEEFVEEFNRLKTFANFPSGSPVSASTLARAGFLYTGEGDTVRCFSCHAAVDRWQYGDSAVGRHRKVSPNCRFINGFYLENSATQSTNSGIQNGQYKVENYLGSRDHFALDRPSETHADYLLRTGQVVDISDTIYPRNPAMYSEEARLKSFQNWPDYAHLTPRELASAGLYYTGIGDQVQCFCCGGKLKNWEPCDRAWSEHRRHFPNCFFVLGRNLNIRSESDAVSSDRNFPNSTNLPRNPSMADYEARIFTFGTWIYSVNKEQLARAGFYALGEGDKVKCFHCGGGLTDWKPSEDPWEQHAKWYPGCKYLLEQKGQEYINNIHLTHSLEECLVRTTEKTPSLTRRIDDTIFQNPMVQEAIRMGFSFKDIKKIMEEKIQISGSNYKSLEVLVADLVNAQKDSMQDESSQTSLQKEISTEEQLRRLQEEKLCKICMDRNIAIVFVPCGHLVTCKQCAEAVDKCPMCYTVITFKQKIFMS

As to `COCCOC(=O)N1C(=O)[C@@]2(c3cc(C#CCC(C(=O)OC)C(=O)OC)ccc31)[C@H](C(=O)N1CCCCCCC1)[C@H]1C(=O)O[C@H](c3ccccc3)[C@H](c3ccccc3)N1[C@@H]2c1ccc(O)cc1`, the z-score in experiment [1] is -0.124; in [2] it was -0.0861 (inactive); in experiment [3], 1.09 (inactive); in experiment [5], 0.1 (inactive); in experiment [6], 0.451 (inactive); in experiment [7], -0.543 (inactive). Further, the values for the z-score in experiment [8] and in experiment [9] were -0.86 (inactive) and 0.646, respectively. Moreover, the composite z-score in [4] was 1.49 (inactive); in experiment [10] it was 0.312.
Take `CC(C)NC(=O)[C@@H]1c2ccccc2C(=O)N(Cc2cc(C(F)(F)F)cc(C(F)(F)F)c2)[C@H]1c1ccc(CO)cc1`: the z-score in experiment [1] was 0.447; in experiment [2], -0.168 (inactive); in experiment [3], -0.0526 (inactive); in experiment [5] it was 0.733 (inactive); in experiment [6], 0.0633 (inactive); in [7] it was 1.17 (inactive). The z-score in experiment [8] is 0.393 (inactive); in experiment [9], 0.25. Further, the composite z-score in experiment [4] is 0.357 (inactive); in experiment [10] it was -0.0141.
In the case of `O=C1O[C@H](c2ccccc2)[C@H](c2ccccc2)N2[C@H]1[C@@H](C(=O)N1CCN(c3ncccn3)CC1)[C@]1(C(=O)Nc3ccc(C#CCCO)cc31)[C@H]2c1ccc(OCCO)cc1`, the z-score in experiment [1] was 0.956; in experiment [2], 1.01 (inactive); in [3], -0.901 (inactive); in experiment [5] it was 3.36 (inactive); in experiment [6], 1.2 (inactive); in [7], 0.275 (inactive). For the same molecule, the figures for the z-score in experiment [8] and in experiment [9] were -0.432 (inactive) and 0.747, respectively. Also, the composite z-score was -0.692 (inactive) in experiment [4] and 0.256 in [10].
Regarding `C[N+](C)(C)CCCC[C@@H]1NC(=O)[C@@H]2C[C@H](C(=O)NCCCCCNC(=O)CS)[C@H](c3cccc(OCCO)c3)N2C1=O`, the z-score in experiment [1] was 0.839; in [2], -0.385 (inactive); in experiment [3], 0.223 (inactive); in [5] it was -0.199 (inactive); in experiment [6], 0.342 (inactive); in experiment [7] it was 0.461 (inactive). Besides, the z-score in experiment [8] was 0.983 (inactive); in experiment [9], 0.228. For the same molecule, the composite z-score is 1.09 (inactive) in experiment [4] and -0.0562 in experiment [10].
As to `COC(=O)[C@H]1N=C(c2ccc(OCCCO)cc2)O[C@H]1c1ccccc1CN=[N+]=[N-]`, the z-score in [1] is 1.55; in experiment [2] it was -0.785 (inactive); in [3] it was 0.236 (inactive); in experiment [5] it was -0.043 (inactive); in experiment [6], 1.29 (inactive); in experiment [7], 0.535 (inactive). The z-score in experiment [8] is -0.0456 (inactive); in [9], 1.32. Moreover, the composite z-score in experiment [4] is 0.982 (inactive); in experiment [10] it was 0.331.
`COc1ccc(C(=O)Nc2ccc(CN3C(=O)[C@]4(O[C@H](CCn5cc([C@H](O)c6ccccc6)nn5)[C@@H]([Si](C)(C)c5ccc(OC)cc5)[C@@H]4C)c4ccccc43)cc2)cc1`: the z-score in experiment [1] is -1.34; in experiment [2], -0.884 (inactive); in [3], -3.17 (inactive); in [5], 1.55 (inactive); in experiment [6], 1.63 (inactive); in experiment [7], 0.938 (inactive). In addition, the figures for the z-score in experiment [8] and in experiment [9] were 0.63 (inactive) and -3.24, respectively. In addition, the composite z-score in experiment [4] is -0.0934 (inactive); in [10], 0.0623.
For `C=C(COC)/C(=C/C[C@@H](OC(=O)c1ccncc1)c1cccc(OCCO)c1)c1cc(C(=O)OC)ccc1OC`, the z-score is -0.114 in experiment [1]; -18.2 (active) in experiment [2]; -0.477 (inactive) in experiment [3]; 0.236 (inactive) in [5]; -22.1 (active) in experiment [6]; 0.802 (inactive) in [7]. For the same molecule, the figures for the z-score in [8] and in [9] were 0.488 (inactive) and 0.0987, respectively. Also, the composite z-score in experiment [4] was -7.37 (inactive); in experiment [10], 0.201.
Take `CC(=O)NCCCC[C@@H]1NC(=O)[C@H]2C[C@@H](C(=O)NCCCCCN)[C@@H](c3cccc(OCCO)c3)N2C1=O`: the z-score in experiment [1] is 0.382; in [2], -1.74 (inactive); in experiment [3] it was 1.18 (inactive); in experiment [5] it was 0.0904 (inactive); in experiment [6], -1.1 (inactive); in experiment [7] it was 1.03 (inactive). For the same molecule, the results for the z-score in [8] and in [9] were 1.24 (inactive) and 1.5, respectively. Further, the results for the composite z-score in [4] and in experiment [10] were -0.613 (inactive) and -0.02, respectively.
On to `O=C1C2C=CC(C(O)c3ccc(Br)cc3)N(Nc3ccccc3)C2C(=O)N1c1ccccc1` (stereo not given), for which the z-score was -0.69 in experiment [1]; -3.48 (inactive) in experiment [2]; -1.95 (inactive) in [3]; 1.22 (inactive) in experiment [5]; 0.501 (inactive) in [6]; -0.387 (inactive) in experiment [7]. For the same molecule, the figures for the z-score in [8] and in [9] were -0.604 (inactive) and -1.48, respectively. Besides, the composite z-score in [4] is 1.02 (inactive); in experiment [10] it was 0.184.
For the molecule `COc1ccccc1CN1C(=O)c2ccccc2[C@@]2(Cc3ccccc3N(C3CC3)C2=O)[C@@H]1c1ccc(CO)cc1`, the z-score in experiment [1] was 0.409; in [2], 0.162 (inactive); in experiment [3] it was -0.319 (inactive); in experiment [5], -0.255 (inactive); in experiment [6], -0.522 (inactive); in [7], -0.473 (inactive). In addition, the z-score was -0.694 (inactive) in [8] and -0.343 in experiment [9]. Moreover, the composite z-score in experiment [4] is -6.76 (inactive); in experiment [10], -0.232.
As for `O=C1c2ccccc2C(=O)C2CC([C@H]3Oc4ccccc4S(=O)(=O)N4CCC[C@@H]34)=CCC12` (stereo not given in full), the z-score in experiment [1] is 0.0623; in experiment [2] it was -2.32 (inactive); in experiment [3], -0.583 (inactive); in experiment [5] it was -0.246 (inactive); in experiment [6], -0.841 (inactive); in experiment [7] it was 1.96 (inactive). Further, the z-score in [8] was 0.34 (inactive); in experiment [9], 0.183. The composite z-score in experiment [4] is 0.0834 (inactive); in experiment [10], 0.0374.
Regarding `CC(C)C[C@@H]1NC(=O)[C@@H]2C[C@H](C(=O)NCCCC[N+](C)(C)C)[C@H](c3cccc(OCCO)c3)N2C1=O`, the z-score is -3.45 in [1]; 1.45 (inactive) in experiment [2]; -0.986 (inactive) in [3]; 1.3 (inactive) in experiment [5]; 0.958 (inactive) in experiment [6]; -0.234 (inactive) in experiment [7]. Also, the z-score was -0.667 (inactive) in experiment [8] and -1.16 in experiment [9]. The values for the composite z-score in experiment [4] and in [10] were -29 (active) and -0.127, respectively.
Turning to `C[C@]12C(=O)N(CCCCCO)[C@@H]3C(=O)N(c4ccc(Cl)cc4)CC=CC31O[C@@H]1/C=C\CCCOC(=O)C12` (stereo not given in full), the z-score in experiment [1] was -0.626; in [2], -0.225 (inactive); in [3], 0.194 (inactive); in [5] it was -0.677 (inactive); in experiment [6] it was -0.605 (inactive); in [7], -0.308 (inactive). Moreover, the values for the z-score in experiment [8] and in experiment [9] were -0.175 (inactive) and -0.135, respectively. The composite z-score is -0.841 (inactive) in [4] and 0.234 in [10].
